HCV inhibitor: blocks hepatitis C virus | Potency, µM (top dose mostly 41.8 µM), inactives show top-dose activity change, negative = inhibition, usual class: inhibitors | 340,000 tested, 3.4% active | Huh7.5.1 HCVcc-Cre infection, luciferase reporter, 44 h | AID 651820; active = well fitted inhibition curve with a large enough effect; inconclusive = small, poorly fitted or top-dose-only effect, or another doubt; inactive = no such curve, though single readings can be large or run the other way; also: potency is read from the fitted curve at half-maximal effect
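Compounds are dispensed onto cells plated 4 h earlier at 1,000 per well, with HCVcc-Cre virus (about 0.5 moi) added next. Following 44 h of culture, luminescent signal is measured for 15 sec after 15 min with substrate at room temperature.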
Lassa entry inh: inhibitors of Lassa virus binding or cell entry | Lassa virus pseudotype entry inhibition, cell reporter | Potency, µM (doses to about 37.9 µM), for inactives: top-dose activity change, negative = inhibition, actives largely listed as inhibitors | 300,000 tested, 1.2% active; calls by dose curve; tested in HEK293 cells; also: potency is read from the fitted curve at half-maximal effect; nearly all actives have a fitted effect of over 50% in size
Vaccinia Venus: vaccinia inhibition (Venus reporter) | Vaccinia virus Venus reporter expression, fluorescence | Potency, µM (highest dose often 36.5 µM), inactives show at the top dose activity change, negative = inhibition, hits mostly inhibitors | 330,000 tested, 0.46% active | AID 720580; calls by dose curve; tested in A549 cells; also: potency is read from the fitted curve at half-maximal effect; nearly all actives have a fitted effect of over 30% in size
VACV mCherry inh: inhibitors of vaccinia virus infection (mCherry reporter signal); 310,000 tested, 0.63% active; Vaccinia virus mCherry reporter infection, fluorescence; Potency, µM (highest dose often 36.5 µM), for the others: at the highest dose activity change, negative = inhibition, usual class: inhibitors; AID 720579; calls by dose curve; tested in A549 cells; also: potency is read from the fitted curve at half-maximal effect; nearly all actives have a fitted effect of over 35% in size
HCMV inh: blocks human cytomegalovirus replication; HFF cells, HCMV-luciferase reporter, 72 h; hits give low values; activity change, negative = inhibition, % at 57.5 µM; 410,000 tested, 4.5% active; in the data active = activity change below about -60%; inconclusive = no clear call, values can overlap the other calls; inactive = above about -39%
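Human foreskin fibroblasts infected with luciferase-reporter HCMV at MOI 1 PFU/cell, compounds at two doses. Luciferase measured 72 h post infection; normalized to buffer-only basal and Salinomycin (10uM) controls.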
MARV entry inh: blocks Marburg virus binding to or entry into cells; 300,000 tested, 1.8% active; Marburg virus pseudotyped entry inhibition, cell reporter; AID 540276; Potency, µM (titrated, usually from 37.8 µM), for inactives: top-dose activity change, negative = inhibition, most hits filed as inhibitors; calls by dose curve; tested in HEK293 cells; also: potency is read from the fitted curve at half-maximal effect
Numbers without * were called inactive; [ ] = remark or other dose. Shown are actives, neighbours in structure and some others; about 7.8% of the full set was active somewhere. % is scaled to controls: 0 for no effect and ±100 for the full control effect.

`O=C(Nc1ccc(Oc2ccccc2)cc1)c1ccc(F)c(S(=O)(=O)N2CCN(c3cccc(Cl)c3)CC2)c1` gave Lassa entry inh inconclusive, Vaccinia Venus -35%, VACV mCherry inh inconclusive and HCMV inh -70*.
COc1ccccc1NC(=O)Cn1nc(-c2ccc(Cl)cc2)c2ccccc2c1=O was read as HCV inhibitor 10µM*, Lassa entry inh 1%, Vaccinia Venus -8%, VACV mCherry inh -22%, HCMV inh inconclusive and MARV entry inh -27%[46.1 µM].
CCOc1ccccc1C(=O)Nc1cccc2cccnc12 was read as HCV inhibitor 11µM*, Lassa entry inh 4%[46.1 µM], Vaccinia Venus -17%, VACV mCherry inh inactive, HCMV inh inconclusive and MARV entry inh inconclusive.
For CCOC(=O)c1cnc(Nc2nc3ccccc3o2)nc1CSc1ncccn1 the results were HCV inhibitor -1%, Lassa entry inh inconclusive, Vaccinia Venus 12%, VACV mCherry inh -13% and MARV entry inh 10%.
C[C@H]1CC[C@H]2C(=O)O[C@H](COc3ccc(C(C)(C)C)cc3)CN2[C@@H]1c1ccc(Br)cc1 was read as MARV entry inh -12%[14.2 µM].
Screening COc1cccc(C(c2nnnn2Cc2ccco2)N2CCN(c3cccc(C)c3C)CC2)c1OC (stereo not drawn) returned HCV inhibitor 11µM*, Lassa entry inh inconclusive, Vaccinia Venus inconclusive, VACV mCherry inh inconclusive, HCMV inh -4 and MARV entry inh inconclusive.
For O=C(NNc1ncnc2c1cnn2-c1cccc(Cl)c1)c1ccco1 the results were HCV inhibitor 5% and HCMV inh 6.
Screening CCN(c1ccccc1)S(=O)(=O)c1cc(Br)cc2c1N(C(=O)C1CC1)CC2 returned Lassa entry inh 22%[46.1 µM], Vaccinia Venus -17%, VACV mCherry inh -24%, HCMV inh -21 and MARV entry inh 4%[46.1 µM].
For COc1ccc(C2C(O)C(c3c[nH]c4ccccc34)=NN2C(=O)CCl)cc1 (stereo not drawn) the results were HCV inhibitor 0.56µM*, Lassa entry inh inconclusive, Vaccinia Venus inconclusive, VACV mCherry inh inconclusive, HCMV inh -104* and MARV entry inh 3.2µM*.
`O=C1COc2ccc(C(=O)CSc3nc4ccccc4c(=O)n3-c3ccc(Cl)c(Cl)c3)cc2N1` gave HCV inhibitor -8%, Lassa entry inh -13%, Vaccinia Venus -2%, VACV mCherry inh -5%, HCMV inh -81* and MARV entry inh inconclusive.
`CCN(CC)S(=O)(=O)c1ccc(N2CCOCC2)c(NC(=O)c2ccc(F)cc2)c1` gave HCV inhibitor -11%, Lassa entry inh -20%, Vaccinia Venus -10%, VACV mCherry inh -14%, HCMV inh -16 and MARV entry inh 24%[46.1 µM].
`CCSc1nnc2c(n1)[nH]c1c(C)cccc12` gave HCV inhibitor 32µM*, Lassa entry inh -11%, Vaccinia Venus inconclusive, VACV mCherry inh inconclusive, HCMV inh inconclusive and MARV entry inh inconclusive.
CN[C@H]1C[C@@H](N)[C@H](O)[C@@H](O[C@@H]2O[C@H](CO)[C@H](O)[C@@H]3OC4(O[C@H]23)O[C@H](C(N)CO)[C@H](O)[C@H](O)[C@H]4O)[C@@H]1O (stereo partly drawn) was read as Vaccinia Venus -6% and VACV mCherry inh -8%.
O=C(NCCCN1CCCCC1)c1cc(Sc2ccc(Cl)cc2)nc2ccccc12 was read as Lassa entry inh 19%[46.1 µM], Vaccinia Venus -22%, VACV mCherry inh -28% and HCMV inh -71*.
Screening COc1cccc(CNC(=O)Cn2nc(C)c3sc4ccccc4c3c2=O)c1OC returned Lassa entry inh 2%[46.1 µM], Vaccinia Venus -23%, VACV mCherry inh -29%, HCMV inh -1 and MARV entry inh -2%[46.1 µM].
Screening Cc1cc(C)c[n+](C(C)C(=O)c2ccc(-c3ccccc3)cc2)c1 (stereo not drawn) returned HCV inhibitor -10%, Lassa entry inh -21%, Vaccinia Venus -26%, VACV mCherry inh inconclusive, HCMV inh -99* and MARV entry inh inconclusive.
Cc1cc(C)cc(OCc2nc3ncc(Br)cc3[nH]2)c1 was read as HCV inhibitor inconclusive, Lassa entry inh inconclusive, Vaccinia Venus -28%, VACV mCherry inh inconclusive, HCMV inh -63* and MARV entry inh inconclusive.
Screening COc1ccc(CNC(=O)/C=C/c2ccco2)cc1OC returned HCV inhibitor 19%, Lassa entry inh 1%, Vaccinia Venus -4%, VACV mCherry inh inactive, HCMV inh -89* and MARV entry inh -3%[46.1 µM].
Screening CCS(=O)(=O)c1ccc(OC)c(Nc2ncc(-c3cccc(F)c3)o2)c1 returned Lassa entry inh -34%.
For CN(C)c1ccc(C(CNC(=O)c2cccc(C(F)(F)F)c2)N2CCCC2)cc1 (stereo not drawn) the results were Lassa entry inh inconclusive, Vaccinia Venus -16%, VACV mCherry inh -18% and HCMV inh -35.
For Cc1c(C)n(Cc2ccccc2)c2ccc(C(=O)OCCCN(C)C)cc12 the results were HCV inhibitor inconclusive, Lassa entry inh inconclusive, Vaccinia Venus -20%, VACV mCherry inh -8%, HCMV inh -63* and MARV entry inh 10µM*.
For COc1cc(NC(=O)COC(=O)/C=C/c2ccc(OC)c(OC)c2)cc(OC)c1 the results were HCV inhibitor inconclusive, Lassa entry inh 7%, Vaccinia Venus -14%, VACV mCherry inh -5%, HCMV inh 40 and MARV entry inh -16%.
For O=C(c1cccc(NS(=O)(=O)c2cccc(C(F)(F)F)c2)c1)N1CCOCC1 the results were HCV inhibitor 23%, Lassa entry inh -2%, Vaccinia Venus -4%, VACV mCherry inh inactive, HCMV inh -62* and MARV entry inh 8%.
`Cc1cc(Nc2cccc(C(F)(F)F)c2)nc2ccc(NC(=O)Cc3ccc(Cl)cc3)cc12` gave Lassa entry inh -27%[46.1 µM], Vaccinia Venus inconclusive, VACV mCherry inh -27% and HCMV inh -103*.
For Cn1c(=O)c2c(ncn2Cc2cccc(Cl)c2)n(C)c1=O the results were HCV inhibitor 11µM*, Lassa entry inh -8%, Vaccinia Venus -16%, VACV mCherry inh -13%, HCMV inh -75* and MARV entry inh inconclusive.
For Cc1cc(C)cc(C(=O)NCc2nc(-c3cccc(NC(=O)c4ccccn4)c3)oc2C)c1 the results were Vaccinia Venus 0% and VACV mCherry inh -13%.
For COc1ccc(OC)c(NC(=O)CSc2c3c(nc4ccccc24)CCCC3)c1 the results were Lassa entry inh inconclusive, Vaccinia Venus -20%, VACV mCherry inh inconclusive, HCMV inh -27 and MARV entry inh 10%[46.1 µM].
CN1CCN(c2ccccc2NC(=O)c2ccc(OCc3ccccc3)cc2)CC1 was read as HCV inhibitor 11µM*, Lassa entry inh inconclusive, Vaccinia Venus -24%, HCMV inh 13 and MARV entry inh -19%[46.1 µM].
Cc1cccn2c(=O)c3cc(C(=O)NC4CCCC4)c(=N)n(CCCN4CCOCC4)c3nc12 was read as HCV inhibitor -19%, Lassa entry inh -12%[46.1 µM], Vaccinia Venus -15%, VACV mCherry inh -1%, HCMV inh -25 and MARV entry inh 3.5µM*.
`CC(=O)O[C@H]1CCC2C3CCC4=CC(=O)CCC4=C3C=C[C@@]21C` (stereo partly drawn) gave HCV inhibitor 11%, Lassa entry inh 1%, Vaccinia Venus -11%, VACV mCherry inh -1%, HCMV inh -11 and MARV entry inh -15%.

Bioassay records as filed in PubChem.
